# PubChem BioAssay
# Several values for one entry are separate records, joined by “and”; a condition that tells them apart may be missing. Equal values may be shown once. For some of these results: Entries with a potency or affinity are not part of this list. Activity calls are given as the source filed them. Unless noted, the rule behind the calls is not given here.
# Experiments:
# [1] = P. berghei load reduction in hepatocytes – cell-based, HepG2, luciferase luminescence, HepG2 viability, primary screen (AID 624349; in the data active = parasite load remaining mostly below about 12%, no sharp cut-off; inactive = mostly above about 10%;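 note: 100% = mean of DMSO negative control wells on the same plate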); conditions: P. berghei liver stage in HepG2, luciferase luminescence, concentration not given here; parasite load remaining: stronger effect = lower value; viability: measured here: HepG2 viability without parasites
# [2] = EMT-state selective cytotoxicity in co-culture – imaging, PC-3E GFP, TEM4-18 mCherry, primary screen (AID 1345086;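 active = compounds killing one labelled cell type while sparing the other, by normalised counts and ratio limits, not self-fluorescent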;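 for all read-outs here: cells exposed to compound for 72 h before imaging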;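 for red/green cell ratio (normalised): normalised mesenchymal count divided by normalised epithelial count so high means epithelial killing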); conditions: PC-3E GFP / TEM4-18 mCherry co-culture, imaging cell counts, at 1 µM; for red/green cell ratio (normalised): actives lie on both sides
# [3] = viability loss with induced miR-34 in A549 – imaging, A549 dox-inducible miR-34, nuclei and caspase counts, primary screen (AID 1347080;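 active = compounds whose cell count with miR-34 switched on is under 0.7 times the count with it off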); conditions: A549 miR-34 inducible, Hoechst nuclei count, 48 h
# [4] = biological target: Mitogen-activated protein kinase 7 (Homo sapiens) (UniProt Q13164); assay: Gal4-ERK5 driven luciferase induction – cell-based, HTS, primary screen (AID 1508626;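 active = luciferase signal above three times the same-plate solvent-only control wells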;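 note: luciferase driven by Gal4-ERK5 fusion binding five Gal4 sites before minimal TATA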); conditions: HeLa Gal4-ERK5 transactivation, 18 h, at 5 µM, stronger effect = higher value
# Chain of Mitogen-activated protein kinase 7 (Homo sapiens) (Q13164 whole entry, looked up, the tested form may be a part): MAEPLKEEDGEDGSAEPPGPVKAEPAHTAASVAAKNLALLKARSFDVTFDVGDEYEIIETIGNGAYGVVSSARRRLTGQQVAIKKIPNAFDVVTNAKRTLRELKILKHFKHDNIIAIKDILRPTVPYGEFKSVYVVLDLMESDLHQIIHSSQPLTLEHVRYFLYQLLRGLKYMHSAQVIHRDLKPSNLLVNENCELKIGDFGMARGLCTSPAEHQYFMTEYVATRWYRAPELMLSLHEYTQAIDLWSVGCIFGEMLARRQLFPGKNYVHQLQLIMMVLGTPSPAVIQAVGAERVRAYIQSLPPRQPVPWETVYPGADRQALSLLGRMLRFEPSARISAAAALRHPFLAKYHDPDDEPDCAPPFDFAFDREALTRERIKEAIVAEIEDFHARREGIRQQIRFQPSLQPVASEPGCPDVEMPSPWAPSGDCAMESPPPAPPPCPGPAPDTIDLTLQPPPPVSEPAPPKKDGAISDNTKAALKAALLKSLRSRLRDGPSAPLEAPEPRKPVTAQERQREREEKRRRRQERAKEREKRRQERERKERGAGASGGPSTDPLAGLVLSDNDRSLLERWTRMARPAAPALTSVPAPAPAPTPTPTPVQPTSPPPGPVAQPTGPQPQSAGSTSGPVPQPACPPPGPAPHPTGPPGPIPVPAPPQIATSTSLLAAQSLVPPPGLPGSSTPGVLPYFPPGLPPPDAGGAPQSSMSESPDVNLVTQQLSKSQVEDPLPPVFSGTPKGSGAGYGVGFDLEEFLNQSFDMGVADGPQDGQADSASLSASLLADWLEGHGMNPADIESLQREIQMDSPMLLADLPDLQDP
# [5] = system: Aerobactin synthetase IucA (Klebsiella pneumoniae hvKP1); assay: IucA enzyme inhibition, primary screen, biochemical, Spectrum library (AID 1346200); conditions: malachite green pyrophosphate, A620, at 8 µM, stronger effect = lower value;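 note: 100% = wells without compound and 0% = wells lacking enzyme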
# [6] = yeast 75Q aggregation reduction – 75Q-TubU reporter (AID 1593); conditions: Yeast 75Q polyglutamine aggregation reporter
# [7] = restoration of touch response, mutant HTT neurons – whole organism, C. elegans mechanosensory neurons, N-terminal huntingtin (AID 1599); conditions: C. elegans polyQ-huntingtin mechanosensory neurons, stronger effect = higher value
# [8] = blockers of cytochrome c efflux from mitochondria – biochemical, purified mitochondria (AID 1603); conditions: stronger effect = lower value;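 note: mouse liver mitochondria challenged with calcium chloride; signal normalized to the plate average as 100%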
# [9] = polyglutamine aggregate formation blockers (AID 1604); conditions: polyglutamine-induced protein aggregation inhibition assay; stronger effect = higher value; tested at 2.5 µM
# [10] = glutamate transport activators, MN-1 cells, MN-1 cell line (AID 1612); conditions: MN-1 motor neuron cells, stronger effect = higher value;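 note: tested at 1 µM final; 0% = mean of DMSO vehicle wells on each plate; positive means more glutamate uptake than control and negative means less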
# [11] = 75Q-TubH aggregate inhibition, S. cerevisiae, yeast (AID 1616); conditions: S. cerevisiae 75Q-TubH polyglutamine aggregation suppression; stronger effect = higher value
# [12] = MELAS cybrid and Rieske KO viability enhancers – cell-based, MELAS cybrids, Rieske KO mouse fibroblasts, CellTiter-Glo, primary screen (AID 1508586;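 active = mean z-score across replicates of 1.96 or higher in either the MELAS or the Rieske mutant cell line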;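 note: z relative to plate mean and SD of compound and empty wells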); conditions: low glucose
# [13] = galactose survival enhancers in mitochondrial complex I cybrids – cell-based, galactose medium, ATP luminescence, primary screen (AID 1645843;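 active = z-score of at least 1.8 in each of two replicates, scored against plate mean and spread of sample wells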;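 note: positive z means more ATP and so rescue of galactose-driven cybrid death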); conditions: complex I mutant cybrid cells, 72 h, stronger effect = higher value
# [14] = compounds altering circadian rhythm period length – cell-based, LOPAC library, luminescence reporter (AID 2774); conditions: circadian reporter cells, at 7 µM, actives lie on both sides;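 note: values are relative to mean of DMSO wells on each plate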
# [15] = compounds altering viability of human ES cells (AID 493140); conditions: human embryonic stem cell survival screen; stronger effect = higher value;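 note: cells exposed to compounds for four days before counting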
# [16] = system: Hepatitis C virus NS3 helicase; assay: blockers of NS3h binding to ssDNA – biochemical, fluorescence polarization, LOPAC1280 library, primary screen (AID 687035; in the data active = inhibition above about 37%); conditions: Purified HCV NS3 helicase, Cy5-dT15 ssDNA binding fluorescence polarization; stronger effect = higher value; concentration not given here
# [17] = compounds altering Cy5-DNA-NS3h complex signal – biochemical, LOPAC1280, artefact control for HCV NS3 helicase inhibitor project (AID 687037); conditions: Cy5-DNA-NS3h complex fluorescence interference counterscreen
# [18] = system: Aerobactin synthetase IucA (Klebsiella pneumoniae, hypervirulent); assay: biochemical IucA inhibition screen of LOPAC library by absorbance (AID 1346212); conditions: IucA enzyme assay, absorbance (OD) readout; stronger effect = lower value;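 tested at 8 µM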;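 note: 100% = no compound wells and 0% = no enzyme wells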
# [19] = blockers of cellular phospholipid synthesis – cell-based, LOPAC library, screen 4, primary screen (AID 1347384); conditions: animal cells, phospholipid biosynthesis inhibition screen; at 10 µM
# [20] = measured here: epithelial PC-3E GFP cell survival
# [21] = measured here: mesenchymal TEM4-18 mCherry cell survival
# [22] = measured here: relative caspase fold change +Dox/-Dox
# [23] = measured here: total cells with miR-34 induction, stronger effect = lower value
# [24] = measured here: total cells without miR-34 induction
# [25] = MELAS cybrid survival, CellTiter-Glo 48 h, stronger effect = higher value
# [26] = Rieske KO mouse fibroblast survival, CellTiter-Glo 72 h
smiles,measurement,setting,value
CC(CC(C(N)=O)(c1ccccc1)c1ccccc1)N(C)C (centres undefined),parasite load remaining,[1],59.7% (inactive)
same,viability,[1],166%
same,red/green cell ratio (normalised),[2],0.86 (inactive)
same,normalised cell number,[2]; [20],1.14
same,normalised cell number,[2]; [21],0.99
same,fold change,[3]; stronger effect = lower value,0.911 (inactive)
same,fold change,[3]; [22],5.38
same,cell count,[3]; [23],11900
same,cell count,[3]; [24],13000
same,luciferase signal,[4],172 AU (inactive)
C=C(C)C1CNC(C(=O)O)C1CC(=O)O (centres undefined),parasite load remaining,[1],103% (inactive)
same,viability,[1],86.2%
same,red/green cell ratio (normalised),[2],0.79 (inactive)
same,normalised cell number,[2]; [20],0.92
same,normalised cell number,[2]; [21],0.73
same,activity remaining,[5],96.1% (inactive)
OCC(O)[C@H]1O[C@@H]2O[C@H](C(Cl)(Cl)Cl)O[C@@H]2[C@H]1O (some centres undefined),red/green cell ratio (normalised),[2],0.83 (inactive)
same,normalised cell number,[2]; [20],1.02
same,normalised cell number,[2]; [21],0.85
same,fold change,[3]; stronger effect = lower value,0.871 (inactive)
same,fold change,[3]; [22],0.819
same,cell count,[3]; [23],8180
same,cell count,[3]; [24],9390
CCC(C)C(=O)O[C@H]1[C@H](O)C2C(CN3CC(C)CCC3[C@@]2(C)O)C2C[C@]34O[C@]5(O)C(OC(=O)C(C)(O)CC)CC[C@@]3(C)C5C(OC(C)=O)[C@@H](OC(C)=O)C4[C@@]21O (some centres undefined),score,[6],1.53
same,rescue above control,[7],-1.62
same,cytochrome c release ratio,[8],0.8
same,inhibition of aggregation,[9],60.8%
same,glutamate uptake change,[10],12.6%
same,aggregation suppression score,[11],1.64
same,parasite load remaining,[1],35.5% (inactive)
same,viability,[1],65.2%
same,red/green cell ratio (normalised),[2],0.9 (inactive)
same,normalised cell number,[2]; [20],1.11
same,normalised cell number,[2]; [21],1
same,activity remaining,[5],105% (inactive)
C[C@]12CCC3[C@@H](CC[C@@]45O[C@@H]4C(O)=C(C#N)C[C@]35C)C1CC[C@@H]2O (some centres undefined),red/green cell ratio (normalised),[2],0.77 (inactive)
same,normalised cell number,[2]; [20],1.16
same,normalised cell number,[2]; [21],0.89
same,fold change,[3]; stronger effect = lower value,1 (inactive)
same,fold change,[3]; [22],0.592
same,cell count,[3]; [23],8890
same,cell count,[3]; [24],8870
CC1=C2CCC3C(CC[C@]4(C)C(=O)CCC34)[C@@]2(C)CCC1=O (some centres undefined),parasite load remaining,[1],48.4% (inactive)
same,viability,[1],85.7%
same,red/green cell ratio (normalised),[2],0.88 (inactive)
same,normalised cell number,[2]; [20],1.27
same,normalised cell number,[2]; [21],1.12
same,activity remaining,[5],104% (inactive)
O=c1[nH]c(=O)n(Cl)c(=O)n1Cl,red/green cell ratio (normalised),[2],1.21 (inactive)
same,normalised cell number,[2]; [20],0.87
same,normalised cell number,[2]; [21],1.05
same,fold change,[3]; stronger effect = lower value,0.959 (inactive)
same,fold change,[3]; [22],0.94
same,cell count,[3]; [23],8550
same,cell count,[3]; [24],8920
C#CCN(C)C(C)Cc1ccccc1 (centres undefined),parasite load remaining,[1],54.6% (inactive) and 61.7% (inactive)
same,viability,[1],101% and 170%
same,red/green cell ratio (normalised),[2],1.02 (inactive)
same,normalised cell number,[2]; [20],1.06
same,normalised cell number,[2]; [21],1.07
same,fold change,[3]; stronger effect = lower value,0.923 (inactive) and 0.946 (inactive) and 0.891 (inactive)
same,fold change,[3]; [22],2.5 and 4.7 and 1.31
same,cell count,[3]; [23],9410 and 12100 and 9880
same,cell count,[3]; [24],10200 and 12800 and 11100
same,z-score,[12]; [25],-0.242 (inactive)
same,z-score,[12]; [26],-0.831
same,z-score,[13],0.995 (inactive) and 0.67 (inactive)
C[N+]1(C)CCOC(O)(c2ccc(-c3ccc(C4(O)C[N+](C)(C)CCO4)cc3)cc2)C1 (centres undefined),period change,[14],0.02 h (inactive)
same,survival,[15],3.33 (inactive)
same,parasite load remaining,[1],172% (inactive) and 77.5% (inactive)
same,viability,[1],105% and 75.6%
same,inhibition,[16],3% (inactive)
same,fluorescence ratio (interference),[17],1 (inactive)
same,red/green cell ratio (normalised),[2],0.92 (inactive)
same,normalised cell number,[2]; [20],1.15
same,normalised cell number,[2]; [21],1.05
same,remaining activity,[18],108% (inactive)
same,fold change,[3]; stronger effect = lower value,1.02 (inactive) and 0.872 (inactive)
same,fold change,[3]; [22],0.804 and 1.21
same,cell count,[3]; [23],10300 and 8560
same,cell count,[3]; [24],10200 and 9810
same,outcome,[19],inactive
same,z-score,[12]; [25],-0.344 (inactive)
same,z-score,[12]; [26],-0.223
same,z-score,[13],0.135 (inactive)
CC1(C)C2CC(=O)[C@]3(C)C(CC[C@@]4(C)[C@H](c5ccoc5)OC(=O)[C@H]5O[C@]543)[C@@]2(C)C(=O)C[C@H]1O (some centres undefined),red/green cell ratio (normalised),[2],0.94 (inactive)
same,normalised cell number,[2]; [20],1.08
same,normalised cell number,[2]; [21],1.01
same,activity remaining,[5],109% (inactive)
same,luciferase signal,[4],36 AU (inactive)
O=C(O)Cc1cnc[nH]1,period change,[14],0.01 h (inactive)
same,inhibition,[16],-1% (inactive)
same,fluorescence ratio (interference),[17],1 (inactive)
same,red/green cell ratio (normalised),"[2]; counts scaled to control wells, 1 = unselective",0.87 (inactive)
same,normalised cell number,[2]; [20],1.11
same,normalised cell number,[2]; [21],0.97
same,remaining activity,[18],121% (inactive)
same,fold change,[3]; stronger effect = lower value,0.943 (inactive)
same,fold change,[3]; [22],1.63
same,cell count,[3]; [23],10100
same,cell count,[3]; [24],10700
same,outcome,[19],inactive
same,z-score,[13],-0.12 (inactive)
CC(C)=CCCC1(C)C=Cc2c(O)c3c(c(CC=C(C)C)c2O1)OC12C(=CC4CC1C(C)(C)OC2(C/C=C(/C)C(=O)O)C4=O)C3=O (centres undefined),score,[6],0.45
same,rescue above control,[7],-1.66
same,cytochrome c release ratio,[8],3.17
same,inhibition of aggregation,[9],100%
same,glutamate uptake change,[10],-92.9%
same,aggregation suppression score,[11],0.449
same,red/green cell ratio (normalised),[2],1.03 (inactive)
same,normalised cell number,[2]; [20],1.09
same,normalised cell number,[2]; [21],1.13
same,activity remaining,[5],120% (inactive)
O=c1c(O)c(-c2ccc(O)c(O)c2)oc2c(O)c(O)cc(O)c12,red/green cell ratio (normalised),[2],1.09 (inactive)
same,normalised cell number,[2]; [20],0.84
same,normalised cell number,[2]; [21],0.91
same,activity remaining,[5],118% (inactive)
same,luciferase signal,[4],48 AU (inactive)
C[C@@H]1O[C@@H](O[C@H]2CC[C@]3(C=O)C4CC[C@]5(C)[C@@H](C6=CC(=O)OC6)CC[C@]5(O)C4CC[C@]3(O)C2)[C@H](O)[C@H](O)[C@H]1O (some centres undefined),parasite load remaining,[1],3.9% (inactive)
same,viability,[1],51%
same,red/green cell ratio (normalised),[2],0.21 (inactive)
same,normalised cell number,[2]; [20],0.1
same,normalised cell number,[2]; [21],0.02
same,activity remaining,[5],95.5% (inactive)
CC(=O)O[C@@H]1CC[C@]2(C)C3CC[C@]4(C)C(=O)CCC4C3CC[C@H]2C1 (some centres undefined),parasite load remaining,[1],51% (inactive)
same,viability,[1],94%
same,red/green cell ratio (normalised),[2],1.18 (inactive)
same,normalised cell number,[2]; [20],0.95
same,normalised cell number,[2]; [21],1.12
same,activity remaining,[5],99.4% (inactive)
C=C/C=C\CC1=C[C@@H](OC(=O)[C@@H]2[C@@H](C=C(C)C)C2(C)C)CC1=O,red/green cell ratio (normalised),[2],0.66 (inactive)
same,normalised cell number,[2]; [20],1.35
same,normalised cell number,[2]; [21],0.89
same,fold change,[3]; stronger effect = lower value,0.949 (inactive)
same,fold change,[3]; [22],1.14
same,cell count,[3]; [23],8080
same,cell count,[3]; [24],8520
CC[C@H]1CN2CCC1C[C@@H]2[C@@H](O)c1ccnc2ccc(OC)cc12 (some centres undefined),score,[6],1.22
same,rescue above control,[7],-8.65
same,cytochrome c release ratio,[8],0.67
same,inhibition of aggregation,[9],32.5%
same,glutamate uptake change,[10],1.44%
same,aggregation suppression score,[11],1.35
same,parasite load remaining,[1],20% (inactive)
same,viability,[1],79.3%
same,red/green cell ratio (normalised),[2],0.99 (inactive)
same,normalised cell number,[2]; [20],1.01
same,normalised cell number,[2]; [21],1
same,activity remaining,[5],117% (inactive)
O=C(NC(=O)c1c(F)cccc1F)Nc1ccc(Cl)cc1,red/green cell ratio (normalised),[2],1 (inactive)
same,normalised cell number,[2]; [20],0.99
same,normalised cell number,[2]; [21],0.99
same,activity remaining,[5],122% (inactive)
same,luciferase signal,[4],32 AU (inactive)
